Activity calls are given as the source filed them. Rule for the calls: active = hit-call score of the fitted dose curve at least 0.9, where 1 is the maximum; inactive = score below 0.9.
Tests used:
[1] = ATG_CRE_CIS: Attagene CIS-FACTORIAL HepG2 Assay for human cAMP Responsive Element (CRE) binding protein 3 (AID 2282926); settings: HepG2 CRE cis-reporter, Attagene multiplexed mRNA; actives raise or lower the signal
How it was run: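 Liver-derived HepG2, transfected with a CRE-containing reporter panel, exposed 24 h; transcript levels sized and quantified by capillary electrophoresis of labelled amplicons; signal changes either way referenced to vehicle.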

[2] = ATG_CMV_CIS: Attagene CIS-FACTORIAL HepG2 Assay for human CMV (Internal Marker) (AID 2282928); settings: HepG2 CMV promoter reporter, transcription factor profiling; actives raise or lower the signal;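 note: endpoint acts as a background internal control marker rather than a target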
How it was run: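 Readout: fluorescent reporter cDNA fragments separated by capillary electrophoresis after RT-PCR and HpaI cut. Cells: HepG2 carrying transfected cis-promoter reporter constructs, dosed 24 h. Endpoint serves as background internal-marker control, fit bidirectionally versus DMSO.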

[3] = ATG_DR4_LXR_CIS: Attagene CIS-FACTORIAL HepG2 Assay for human Liver X Receptor (LXR), DR4 submotif (AID 2282929); settings: HepG2 Attagene DR4 cis-reporter, mRNA transcription; actives raise or lower the signal
How it was run: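 Transiently transfected HepG2 liver cells; cis-regulated reporters; 24 h dosing. RT-PCR plus CE read-out of reporter mRNA. DMSO baseline, bidirectional curve fitting.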

[4] = ATG_AP_1_CIS: Attagene CIS-FACTORIAL HepG2 Assay for human Activator Protein 1 (AP-1) (AID 2282931); settings: HepG2 Attagene cis-factorial AP-1 reporter mRNA; actives raise or lower the signal
How it was run: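 We transfected HepG2 cells transiently with a set of cis-regulated reporter transcription units, dosed them for 24 h, and quantified reporter mRNA via RT-PCR and capillary electrophoresis, scoring gain or loss of signal relative to DMSO.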

[5] = ATG_AP_2_CIS: Attagene CIS-FACTORIAL HepG2 Assay for human Activator Protein 2 (AP-2) (AID 2282932); settings: HepG2 AP-2 cis-reporter, Attagene transcription factor profiling; actives raise or lower the signal
How it was run: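 Endogenous transcription factor activity is reported through transfected multiplex reporter constructs in HepG2, after 24 h of compound exposure. Transcripts were quantified by RT-PCR and capillary electrophoresis of fluorescent fragments. Bidirectional fit against DMSO.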

[6] = ATG_BRE_CIS: Attagene CIS-FACTORIAL HepG2 Assay for human Bone Morphogenetic Protein (BMP) Response Element (BRE) (AID 2282933); settings: HepG2 BMP response element reporter, Attagene transcription factor profiling; actives raise or lower the signal
How it was run: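 Read-out: reporter mRNA induction quantified by RT-PCR and capillary electrophoresis after 24 h chemical exposure of transfected HepG2 cells. Endogenous factor activity on the BMP response element; gain or loss fitted against DMSO baseline.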

[7] = ATG_E_Box_CIS: Attagene CIS-FACTORIAL HepG2 Assay for human Enhancer Box (E-box) (AID 2282936); settings: HepG2 E-box cis-reporter transcription, actives raise or lower the signal
How it was run: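 E-box-driven reporter transcripts measured in transiently transfected HepG2 after 24 h exposure: RNA reverse-transcribed, PCR-amplified, fluorescently labelled, digested and resolved by capillary electrophoresis. Gain or loss relative to DMSO.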

[8] = ATG_M_61_CIS: Attagene CIS-FACTORIAL HepG2 Assay for M61 Transcription Factor (Internal Marker) (AID 2282937); settings: HepG2 Attagene CIS-FACTORIAL M61 internal marker reporter; actives raise or lower the signal
How it was run: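 Multiplexed reporter mRNA assay, HepG2 human hepatoma cells, 24 h treatment. Signal: FAM-labelled, HpaI-digested RT-PCR fragments by CE. Fit: bidirectional, baseline DMSO.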

[9] = ATG_EGR_CIS: Attagene CIS-FACTORIAL HepG2 Assay for human Early Growth Response 1 (EGR1) (AID 2282938); settings: HepG2 Attagene CIS-FACTORIAL EGR reporter mRNA; actives raise or lower the signal
How it was run: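 Multiplexed cis-reporter system in human hepatoma HepG2 cells, transiently transfected. Cells are dosed for 24 h; reporter transcripts are amplified, fluorescently tagged and sized by capillary electrophoresis, with DMSO as negative control.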

[10] = ATG_M_19_CIS: Attagene CIS-FACTORIAL HepG2 Assay for M19 Transcription Factor (Internal Marker) (AID 2282939); settings: HepG2 Attagene CIS-FACTORIAL M19 internal marker reporter; actives raise or lower the signal
How it was run: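 Readout: fluorescent reporter-transcript fragments by capillary electrophoresis after RT-PCR. Human HepG2 liver cells carried transfected MRTU constructs reporting endogenous transcription-factor activity; exposure 24 h. Gain or loss of signal fitted relative to DMSO.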

[11] = ATG_Ets_CIS: Attagene CIS-FACTORIAL HepG2 Assay for human Erythroblast Transformation Specific (ETS) (AID 2282941); settings: HepG2 ETS cis-reporter transcription, actives raise or lower the signal
How it was run: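 RT-PCR/capillary electrophoresis fluorescence read-out of reporter mRNA; HepG2 transient multi-reporter transfection; 24 h compound exposure; gain or loss of signal fitted bidirectionally relative to DMSO.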

[12] = ATG_FoxO_CIS: Attagene CIS-FACTORIAL HepG2 Assay for human Forkhead box O (FoxO) (AID 2282943); settings: HepG2 Attagene cis-reporter, FoxO element, mRNA; actives raise or lower the signal
How it was run: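 Human hepatoma HepG2 cells carry transiently introduced reporter transcription units controlled by cis promoter elements. Chemical treatment lasted 24 h, and mRNA signal was compared with DMSO.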

[13] = ATG_ISRE_CIS: Attagene CIS-FACTORIAL HepG2 Assay for human Interferon Regulatory Factor 1 (IRF1) binding to an Interferon-Stimulated Response Element (ISRE) (AID 2282948); settings: HepG2 ISRE cis-reporter (Attagene), mRNA transcription readout; actives raise or lower the signal
How it was run: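 Read-out: fluorescent RT-PCR products resolved by capillary electrophoresis, reporting endogenous transcription factor activity via ISRE-driven reporter mRNA in transfected HepG2 cells dosed for 24 h; gain or loss fitted relative to DMSO.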

[14] = ATG_M_06_CIS: Attagene CIS-FACTORIAL HepG2 Assay for M06 Transcription Factor (Internal Marker) (AID 2282950); settings: HepG2 Attagene CIS-FACTORIAL M06 internal marker reporter; actives raise or lower the signal
How it was run: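 Terse: HepG2, transient MRTU transfection (FuGene 6), 24 h dosing; total RNA, oligo(dT) RT, PCR, FAM label, HpaI cut, capillary electrophoresis; bidirectional fit vs DMSO baseline; background-control endpoint.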

[15] = target: Paired box protein Pax-6 (Homo sapiens) (UniProt P26367); experiment: ATG_Pax6_CIS: Attagene CIS-FACTORIAL HepG2 Assay for human Paired Box 6 (PAX6) (AID 2282956); settings: HepG2 CIS-FACTORIAL PAX6 reporter transcription, RNA readout; actives raise or lower the signal
How it was run: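 Readout: reporter transcript fluorescence after RT-PCR and capillary electrophoresis. Cells: HepG2, transiently transfected with cis-regulated MRTUs. Exposure 24 h. Gain or loss of signal fitted bidirectionally relative to DMSO.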

[16] = ATG_SREBP_CIS: Attagene CIS-FACTORIAL HepG2 Assay for human Sterol Regulatory Element Binding (SREBP) (AID 2282962); settings: HepG2 Attagene cis-factorial SREBP reporter, mRNA; actives raise or lower the signal
How it was run: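 Readout: fluorescent reporter-transcript peaks resolved by capillary electrophoresis after RT-PCR. Cells were human HepG2 carrying transfected cis-promoter reporter constructs, dosed for 24 h. Gain or loss of signal was fitted against DMSO controls.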

[17] = ATG_TA_CIS: Attagene CIS-FACTORIAL HepG2 Assay for human TA Basal Promoter (AID 2282964); settings: HepG2 Attagene CIS-factorial TA basal promoter reporter; actives raise or lower the signal
How it was run: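 Transfected HepG2, 24 h compound exposure; RNA → RT-PCR → FAM primer extension → HpaI cut → CE fluorescence. Gain/loss-of-signal fitted against DMSO negative control. Background-control readout.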

[18] = ATG_TCF_b_cat_CIS: Attagene CIS-FACTORIAL HepG2 Assay for human T-Cell-Factor with beta-catenin (TCF/b-cat) (AID 2282965); settings: HepG2 TCF/beta-catenin cis-reporter transcription, actives raise or lower the signal
How it was run: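 Measured: reporter mRNA in HepG2 transiently transfected with cis-promoter reporter units, 24 h after chemical addition. Fitting was bidirectional, DMSO as negative control.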

[19] = ATG_TGFb_CIS: Attagene CIS-FACTORIAL HepG2 Assay for human Transforming Growth Factor (TGF) (AID 2282967); settings: HepG2 Attagene CIS TGFb reporter, mRNA transcription; actives raise or lower the signal
How it was run: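 Readout: fluorescently labeled reporter cDNA fragments resolved by capillary electrophoresis after RT-PCR. Transfected HepG2 cells dosed for 24 h; endogenous TF activity at TGFB1-linked cis element; gain or loss fitted relative to DMSO.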

[20] = ATG_Oct_MLP_CIS: Attagene CIS-FACTORIAL HepG2 Assay for human Octamer-Binding Transcription Factor (Oct) (AID 2282993); settings: HepG2 Attagene cis-factorial Oct reporter, mRNA; actives raise or lower the signal
How it was run: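 Read-out: reporter mRNA via RT-PCR plus capillary electrophoresis of 6-FAM-labelled fragments. Transiently transfected HepG2, 24 h exposure, endogenous TF activity on cis elements. Gain or loss of signal fitted relative to DMSO.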

Measured: AC50

Paired box protein Pax-6 (Homo sapiens), sequence (P26367 whole entry, looked up): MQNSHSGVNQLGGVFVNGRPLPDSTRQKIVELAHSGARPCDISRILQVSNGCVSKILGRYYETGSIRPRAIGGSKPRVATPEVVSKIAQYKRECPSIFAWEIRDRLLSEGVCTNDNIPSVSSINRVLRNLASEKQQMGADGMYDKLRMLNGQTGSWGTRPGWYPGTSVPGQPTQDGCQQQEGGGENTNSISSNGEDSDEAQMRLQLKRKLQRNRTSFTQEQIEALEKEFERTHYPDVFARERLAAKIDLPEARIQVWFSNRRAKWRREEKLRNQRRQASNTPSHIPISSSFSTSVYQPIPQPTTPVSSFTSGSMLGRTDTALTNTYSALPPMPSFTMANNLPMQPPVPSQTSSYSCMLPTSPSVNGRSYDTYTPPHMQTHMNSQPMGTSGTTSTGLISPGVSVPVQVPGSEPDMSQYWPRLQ

Cc1cc(O)cc(C)c1Cl
active: [1] 79 µM | [2] 37.3 µM | [3] 65.4 µM | [20] 100 µM
inactive: all other assays above

Clc1ccc(Sc2cc(Cl)c(Cl)cc2Cl)cc1
inactive: all assays above

CCCOCCC
inactive: all assays above

CCCC(=O)OC
inactive: all assays above

CCCCOC(=O)COc1ccc(Cl)cc1Cl
inactive: all assays above

CC(C)=CCOC(=O)c1ccccc1
inactive: all assays above

CC(=O)CCc1ccccc1
inactive: all assays above

COC(=O)[C@]1(C)CCC[C@@]2(C)[C@H]1CC=C1C=C(C(C)C)CC[C@@H]12
active: [2] 100 µM | [4] 62.4 µM | [6] 100 µM
inactive: all other assays above

Cc1ccnc(N)c1
inactive: all assays above

CCOc1ccc2c(c1)C(C)CC(C)(C)N2 (stereo not given)
inactive: all assays above

C=C(C)C(=O)OCCCCCC
inactive: all assays above

[O-][n+]1ccc(Cl)cc1
inactive: all assays above

CCCCCCC1CCC(=O)O1 (stereo not given)
inactive: all assays above

O=C1CCCCCCCCCCCCCC1
active: [3] 49.4 µM | [4] 44.6 µM
inactive: all other assays above

Sc1nc2ccccc2s1
inactive: all assays above

C=CCOCC(CC)(CO)COCC=C
inactive: all assays above

C=CC(C)(CCC=C(C)C)OC(=O)c1ccccc1 (stereo not given)
active: [2] 100 µM | [3] 34.2 µM | [4] 127 µM
inactive: all other assays above

CCc1cc(C(N)=S)ccn1
inactive: all assays above

O=C(c1ccccc1)c1ccccc1O
active: [3] 162 µM | [13] 161 µM | [18] 129 µM
inactive: all other assays above

CC/C=C\CC/C=C/C(OCC)OCC
active: [2] 150 µM | [11] 100 µM | [13] 142 µM
inactive: all other assays above

CCOC(=O)CC(=O)OCC
inactive: all assays above

C=CCOC(=O)C(=C)C
inactive: all assays above

C/C=C(\C)C(=O)OCC/C=C\CC
inactive: all assays above

NC(N)=Nc1nc(CSCCC(N)=NS(N)(=O)=O)cs1
active: [10] 153 µM
inactive: all other assays above

Nc1nnc(-c2ccc([N+](=O)[O-])o2)o1
active: [4] 33.4 µM
inactive: all other assays above

Cc1cc(-n2nc3ccc(Cl)cc3n2)c(O)c(C(C)(C)C)c1
inactive: all assays above

CCCCNC(N)=O
inactive: all assays above

O=C(Oc1ccccc1)c1ccccc1
inactive: all assays above

CCCCC(CC)COC(=O)CS (stereo not given)
inactive: all assays above
